From PubChem BioAssay AID720514 (Broad Institute, 2013) come the findings set out here.

Hit rate of the full screen: of about 2,100 compounds, about 300 (14%) were called active. Roughly 2% stayed inconclusive and do not appear here. Not all results are given here. Measured potencies and affinities stand elsewhere. Unmarked numbers belong to inactive results.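 The calls were made as follows: active = every replicate test run called active, with the signal falling and half-maximal concentration within twice the top valid dose; inconclusive = the replicate test runs disagree in their calls; inactive = every test run inactive, including effects in the opposite direction.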

This assay in a line: inhibitors of PGC1a acetylation in cells, dose response, cell-based, cherry-picked samples (AID 720514).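 Also: 0% = neutral control wells and -100% = positive control wells; actives lower the acetylation signal so they count as inhibitors of PGC1a acetylation.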 The settings on record: U2OS PGC1a acetylation, AlphaLISA, overnight; series mostly up to 19.5 µM; activity change, negative = inhibition: at the top concentration. On the technique in general: In Alpha technology, singlet oxygen from a donor bead excites a nearby acceptor bead.
For `C[C@H]1CN([C@@H](C)CO)C(=O)c2cccc(NS(=O)(=O)c3ccc(F)cc3)c2O[C@H]1CN(C)Cc1ccc(C(F)(F)F)cc1`, the “activity change, negative = inhibition” value is 70.5%.

With `COc1ccc(S(=O)(=O)N(C)C[C@@H]2Oc3cc(C#CC4CC4)ccc3S(=O)(=O)N([C@@H](C)CO)C[C@@H]2C)cc1`, the “activity change, negative = inhibition” value is 51.9%.

Take `COc1ccc(S(=O)(=O)N(C)C[C@@H]2Oc3cc(C#CC4CC4)ccc3S(=O)(=O)N([C@H](C)CO)C[C@@H]2C)cc1`: the “activity change, negative = inhibition” value is 43%.

Regarding `CCCCC(=O)Nc1ccc(NC(=O)c2cccs2)cn1`, the “activity change, negative = inhibition” value was 38.6%.

As for `OCCNc1nc(N2CCCCC2)nc2ccccc12`, the “activity change, negative = inhibition” value is 45.5%.

`Cc1ccc(-c2nnc(Nc3ccc4c(c3)OCO4)c3ccccc23)cc1S(=O)(=O)NCCO`: the “activity change, negative = inhibition” value is 76.8%.

For `O=[N+]([O-])c1cc(-c2nnc(Nc3ccc(O)cc3)c3ccccc23)ccc1N1CCOCC1`, the “activity change, negative = inhibition” value was 90.6%.

Regarding `Cc1ccc2c(CN(Cc3ccccc3)Cc3ccccc3)cc(=O)oc2c1`, the “activity change, negative = inhibition” value was 38.4%.

On to `COCCNC(=O)c1ccc(C)cc1C`, for which the “activity change, negative = inhibition” value was 24.6%.

For `COc1ccc(S(=O)(=O)N2CC[C@@H]3[C@H](CO)Nc4ccc(-c5ccccc5F)cc4[C@@H]32)cc1`, the “activity change, negative = inhibition” value was 68.9% [at 21 µM].

As for `Cc1ccc(S(=O)(=O)N(Cc2ccc(F)cc2)Cc2ccco2)cc1`, the “activity change, negative = inhibition” value was 84.4%.

For the compound `CCOc1ccc(Nc2oc(-c3ccc(Cl)cc3)nc2C#N)cc1`, the “activity change, negative = inhibition” value is 58% [at 10 µM].

With `COc1ccc(S(=O)(=O)N(C)C[C@@H]2Oc3ccc(NC(=O)CCN4CCOCC4)cc3C(=O)N([C@H](C)CO)C[C@H]2C)cc1`, the “activity change, negative = inhibition” value is 22.6%.

`CO[C@@H]1CN(C)C(=O)c2cc(NC(=O)c3ccc4c(c3)OCO4)ccc2OC[C@@H](C)N(CC2CC2)C[C@H]1C`: the “activity change, negative = inhibition” value was 17.3% [at 21 µM].

`COCC(=O)Nc1ccc2c(c1)OC[C@@H](C)N(CCc1ccccc1)C[C@H](C)[C@H](OC)CN(C)C2=O`: the “activity change, negative = inhibition” value is 51.7%.

With `COC(=O)c1c(NC(=O)COC(=O)[C@@H](NS(=O)(=O)c2ccccc2)C(C)C)sc2c1CCC2`, the “activity change, negative = inhibition” value was 67.1%.

Regarding `Cc1cc(Nc2ccccc2)cc(=O)n1C`, the “activity change, negative = inhibition” value was 16.7%.

Turning to `CCN(CC)CCOc1ccc(/C(=C(\Cl)c2ccccc2)c2ccccc2)cc1`, the “activity change, negative = inhibition” value is 61.5% [at 10 µM].

For `COc1ccc(CN(CCC(C)C)S(=O)(=O)c2ccccc2Br)cc1`, the “activity change, negative = inhibition” value was 127%.

Consider `O=C(NC1CCCCC1)c1cccnc1C(=O)O`, for which the “activity change, negative = inhibition” value is 37.9%.

Regarding `Nc1nnc(SCC(=O)NC2CCCCC2)n1-c1ccccc1`, the “activity change, negative = inhibition” value was 11.5%.

As to `Cc1ccccc1Cn1cc(NC(=O)c2cc(-c3cccs3)on2)cn1`, the “activity change, negative = inhibition” value was 81%.

Consider `Cc1cc2cc3c(cc2nc1SCC(=O)OC(C)C)OCCO3`, for which the “activity change, negative = inhibition” value is 60.8%.

Regarding `Cc1cccc(-c2ccc3[nH]c4c(c3c2)CCN2C[C@@H]([C@H](C)O)[C@@H](N(C)C(=O)NC3CCCCC3)C[C@@H]42)c1`, the “activity change, negative = inhibition” value is 56.9%.

Regarding `O=C(Nc1ccc(-c2noc(CCc3ccccc3)n2)cc1)c1cccnc1`, the “activity change, negative = inhibition” value is 407%.

`COC(=O)c1ccc2[nH]c3cccc(/C(=C/c4ccccc4)c4ccccc4)c3c2c1`: the “activity change, negative = inhibition” value is 55%.

For the compound `O=C(Nc1cnc2ccccc2c1)c1cccnc1`, the “activity change, negative = inhibition” value is 156% [at 5 µM].

`COc1ccc(Br)cc1CNc1ccccc1`: the “activity change, negative = inhibition” value is 103%.

In the case of `Cc1cc(C)n2c(SCC(=O)NCc3ccco3)nnc2n1`, the “activity change, negative = inhibition” value is 22.2%.

On to `CCn1c(SCC(=O)Nc2ccc(NC(=O)c3ccco3)cc2)nnc1-c1cccs1`, for which the “activity change, negative = inhibition” value was 162% [at 10 µM].

As for `NC(=O)Cc1ccc2c(c1)[nH]c1ccccc12`, the “activity change, negative = inhibition” value was 177%.

For `COc1ccccc1-c1ccc(C2[C@@H]3CN(S(=O)(=O)c4ccc(C)cc4)C[C@H]2N3)cc1` (some centres not stated), the “activity change, negative = inhibition” value is 43.6% [at 21 µM].

For the compound `Cc1ccccc1-c1ccc(C2[C@@H]3CN(S(=O)(=O)c4ccccc4C)C[C@H]2N3)cc1` (some centres not stated), the “activity change, negative = inhibition” value was 50.7%.

For `O=S(=O)(c1ccc(Cl)cc1)N1[C@@H]2CNC[C@H]1C2c1ccc(-c2cccc(F)c2)cc1` (some centres not stated), the “activity change, negative = inhibition” value was 115% [at 21 µM].

In the case of `Cc1ccc(S(=O)(=O)N2C[C@@H]3N[C@H](C2)[C@@H]3c2ccc(-c3cccc(C)c3)cc2)cc1`, the “activity change, negative = inhibition” value is 23.7%.

Regarding `Fc1ccc(CN(Cc2ccccc2)C(c2cccs2)c2nnnn2C2CCCCC2)cc1` (configuration not stated), the “activity change, negative = inhibition” value was 48.1%.

Take `O=C(NCc1ccc(Cl)cc1)C1CCC(CNc2c(N3CCCC3)c(=O)c2=O)CC1` (configuration not stated): the “activity change, negative = inhibition” value was 45.9%.

`Cc1cccc(Oc2nccc(C(F)(F)F)c2C(=O)Nc2ccc(F)cc2F)c1`: the “activity change, negative = inhibition” value is 48.5%.

Take `c1coc(CN(Cc2cccs2)Cc2nnnn2C2CCCCC2)c1`: the “activity change, negative = inhibition” value was 72.5%.

As for `C[C@@H](c1ccccc1)N1Cc2ccccc2Oc2cc(Br)ccc2S1(=O)=O`, the “activity change, negative = inhibition” value was 51%.

Consider `CCOC(=O)C1=CC[C@@H](c2ccc(F)cc2)N(S(=O)(=O)c2ccc(C)cc2)[C@H]1c1ccccc1`, for which the “activity change, negative = inhibition” value is 95.3% [at 10 µM].

As for `C=C[C@H]1C(C(=O)OCC)=CC[C@@H](c2ccccc2)N1S(=O)(=O)c1ccc(C)cc1`, the “activity change, negative = inhibition” value was 85.6%.

Take `O=C(Nc1cccnc1)c1ccc(Oc2ccccc2)cc1`: the “activity change, negative = inhibition” value is 239%.

Consider `Nc1ccc(N2CCCCC2)cc1N1CCCCC1`, for which the “activity change, negative = inhibition” value was 111%.

For the compound `O=C(Nc1cccnc1)c1ccc(Br)s1`, the “activity change, negative = inhibition” value was 197% [at 5 µM].

As for `Cc1ccc2[nH]c(=O)c(CN(Cc3ccc4c(c3)OCO4)Cc3nnnn3C3CCCC3)cc2c1`, the “activity change, negative = inhibition” value is 32.4%.

Turning to `O=C(Nc1ccc(F)cc1)N1CC(=O)N2[C@@H](CO)[C@H](c3ccc(Br)cc3)[C@@H]2C1`, the “activity change, negative = inhibition” value was 29% [at 21 µM].
